# Reference: PubChem BioAssay (NCI)
# About 79,000 compounds went through this panel and 15% of them were active in at least one assay; those are over-represented in the sample as a whole. A number with no mark means an inactive call. Calls of active or inactive are those of the source. Rule as the data show it: active = growth inhibition above about 70%; inactive = the rest.
# Columns and labels:
# [1] = NCI Yeast Anticancer Drug Screen. Data for the wt1 strain (AID 149);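 also: 0% = growth of vehicle-treated wt1 cultures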; conditions: S. cerevisiae wt1 strain (SPY 50644) growth inhibition, stronger effect = higher value
# In short: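 Readout: yeast growth inhibition, normalised to vehicle controls, in the wt1 strain exposed to test compounds.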
# [2] = NCI Yeast Anticancer Drug Screen. Data for the rad50EPP+ strain (AID 151);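 also: 0% = growth of vehicle-treated control cultures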; conditions: S. cerevisiae rad50 mutant strain, stronger effect = higher value
# In short: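 Vehicle-normalised growth inhibition; rad50EPP+ yeast strain, altered in DNA damage repair, compound-treated.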
# [3] = NCI Yeast Anticancer Drug Screen. Data for the mgt1 strain (AID 153); conditions: S. cerevisiae mgt1 mutant growth inhibition, stronger effect = higher value
# In short: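 Vehicle-normalized growth inhibition is determined in mgt1 yeast, a strain selected for a defined alteration in DNA repair or cell cycle control.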
# [4] = NCI Yeast Anticancer Drug Screen. Data for the CLN2oe strain (AID 163);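 also: 0% = growth of vehicle-only control cultures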; conditions: S. cerevisiae CLN2oe strain, stronger effect = higher value
# In short: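 Compounds are applied to yeast harbouring a defined cell-cycle control change; reduced growth compared with vehicle-treated controls gives the value.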
# [5] = NCI Yeast Anticancer Drug Screen. Data for the wt2 strain (AID 169);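 also: 0% = growth of vehicle-treated yeast cultures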; conditions: S. cerevisiae wt2 strain growth inhibition, stronger effect = higher value
# In short: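 Against vehicle-treated controls, the growth of yeast exposed to each compound was compared, and the inhibition was recorded.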
# [6] = NCI Yeast Anticancer Drug Screen. Data for the mlh1 strain (AID 171);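 also: 0% = growth of vehicle-treated control cultures of the same strain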; conditions: S. cerevisiae mlh1 strain growth inhibition, stronger effect = higher value
# In short: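 Measured: yeast growth. Reference: vehicle-treated controls. Organism: strain with a defined alteration affecting DNA damage repair or cell cycle control, treated with compound.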
# [7] = NCI Yeast Anticancer Drug Screen. Data for the sgs1 strain (AID 173);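 also: 0% = growth of vehicle-only control cultures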; conditions: S. cerevisiae sgs1 mutant, stronger effect = higher value
# In short: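 Each compound was added to cultures of the altered yeast strain. Growth was recorded, and inhibition was derived by comparison with vehicle controls.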
# [8] = NCI Yeast Anticancer Drug Screen. Data for the rad18 strain (AID 177); conditions: S. cerevisiae rad18 mutant growth inhibition, stronger effect = higher value
# In short: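 Vehicle-treated cultures served as the baseline for scoring compound-induced growth inhibition in DNA-repair-mutant yeast.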
# [9] = NCI Yeast Anticancer Drug Screen. Data for the rad50 strain (AID 155);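 also: 0% = growth of vehicle-only cultures of the same strain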; conditions: S. cerevisiae rad50 strain growth inhibition, stronger effect = higher value
# In short: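 Compounds were tested on a yeast strain with an engineered DNA damage repair alteration; the reported value is growth inhibition normalised to vehicle treatment.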
# [10] = NCI Yeast Anticancer Drug Screen. Data for the mec2-1 strain (AID 157); conditions: S. cerevisiae mec2-1 strain, stronger effect = higher value
# In short: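 Mutant yeast (mec2-1) grown with compound; growth inhibition relative to vehicle control reported.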
# [11] = NCI Yeast Anticancer Drug Screen. Data for the rad14 strain (AID 159);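 also: 0% = growth of vehicle-treated control cultures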; conditions: S. cerevisiae rad14 strain growth inhibition, stronger effect = higher value
# In short: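 Compound-treated yeast with a defined DNA-repair lesion; growth inhibition normalised to vehicle-treated cultures.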
# [12] = NCI Yeast Anticancer Drug Screen. Data for the sgs1 mgt1 strain (AID 161);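 also: 0% = growth of cultures given vehicle only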; conditions: S. cerevisiae sgs1 mgt1 strain, stronger effect = higher value
# In short: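 Compounds are added to genetically altered yeast, and growth is compared with cultures given vehicle alone to give percent inhibition.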
# [13] = NCI Yeast Anticancer Drug Screen. Data for the cln2 rad14 strain (AID 165);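 also: 0% = growth equal to vehicle treated cultures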; conditions: S. cerevisiae cln2 rad14 strain, stronger effect = higher value
# In short: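 Readout is yeast growth inhibition versus vehicle-treated controls, using a strain with cln2 and rad14 alterations exposed to compound.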
# [14] = NCI Yeast Anticancer Drug Screen. Data for the bub3 strain (AID 167); conditions: S. cerevisiae bub3 mutant strain, stronger effect = higher value
# In short: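 Growth of a checkpoint-deficient yeast mutant is measured after compound exposure. Values represent inhibition relative to vehicle.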
# [15] = NCI Yeast Anticancer Drug Screen. Data for the mlh1 rad18 strain (AID 175); conditions: S. cerevisiae mlh1 rad18 strain growth inhibition, stronger effect = higher value
# In short: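 Genetically defined yeast (DNA repair-deficient) exposed to compounds; growth inhibition determined relative to vehicle.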
# [16] = at 5.0 µM (retest, dose inferred, filed as 0.5)
# [17] = at 50.0 µM (retest, dose inferred, filed as 5.0)
compound,measurement,setting,value
[Pt].c1ccc(P(CCP(c2ccccc2)c2ccccc2)CCP(c2ccccc2)c2ccccc2)cc1,growth inhibition,[1]; at 1.2 µM,-1%
same,growth inhibition,[1]; at 3.7 µM,6%
same,growth inhibition,[1]; at 11.0 µM,19%
same,growth inhibition,[1]; at 33.0 µM,94% (active)
same,growth inhibition,[1]; at 100.0 µM,90% (active)
same,growth inhibition,[2]; at 1.2 µM,-8%
same,growth inhibition,[2]; at 3.7 µM,-1%
same,growth inhibition,[2]; at 11.0 µM,11%
same,growth inhibition,[2]; at 33.0 µM,61%
same,growth inhibition,[2]; at 100.0 µM,85% (active)
same,growth inhibition,[3]; at 1.2 µM,-5%
same,growth inhibition,[3]; at 3.7 µM,-18%
same,growth inhibition,[3]; at 11.0 µM,2%
same,growth inhibition,[3]; at 33.0 µM,92% (active)
same,growth inhibition,[3]; at 100.0 µM,94% (active)
same,growth inhibition,[4]; at 1.2 µM,-18%
same,growth inhibition,[4]; at 3.7 µM,-4%
same,growth inhibition,[4]; at 11.0 µM,4%
same,growth inhibition,[4]; at 33.0 µM,95% (active)
same,growth inhibition,[4]; at 100.0 µM,88% (active)
same,growth inhibition,[5]; at 1.2 µM,-7%
same,growth inhibition,[5]; at 3.7 µM,-4%
same,growth inhibition,[5]; at 11.0 µM,2%
same,growth inhibition,[5]; at 33.0 µM,83% (active)
same,growth inhibition,[5]; at 100.0 µM,93% (active)
same,growth inhibition,[6]; at 1.2 µM,5%
same,growth inhibition,[6]; at 3.7 µM,-5%
same,growth inhibition,[6]; at 11.0 µM,-1%
same,growth inhibition,[6]; at 33.0 µM,94% (active)
same,growth inhibition,[6]; at 100.0 µM,92% (active)
same,growth inhibition,[7]; at 1.2 µM,2%
same,growth inhibition,[7]; at 3.7 µM,5%
same,growth inhibition,[7]; at 11.0 µM,41%
same,growth inhibition,[7]; at 33.0 µM,96% (active)
same,growth inhibition,[7]; at 100.0 µM,94% (active)
same,growth inhibition,[8]; at 1.2 µM,-33%
same,growth inhibition,[8]; at 3.7 µM,6%
same,growth inhibition,[8]; at 11.0 µM,20%
same,growth inhibition,[8]; at 33.0 µM,94% (active)
same,growth inhibition,[8]; at 100.0 µM,83% (active)
CC1C(C#N)(C#N)C(C#N)=C(N)C1(Cl)[N+](=O)[O-] (stereo not drawn),growth inhibition,[1]; at 1.2 µM,10%
same,growth inhibition,[1]; at 3.7 µM,9%
same,growth inhibition,[1]; at 11.0 µM,8%
same,growth inhibition,[1]; at 33.0 µM,22%
same,growth inhibition,[1]; at 100.0 µM,55%
same,growth inhibition,[2]; at 1.2 µM,19%
same,growth inhibition,[2]; at 3.7 µM,37%
same,growth inhibition,[2]; at 11.0 µM,55%
same,growth inhibition,[2]; at 33.0 µM,78% (active)
same,growth inhibition,[2]; at 100.0 µM,85% (active)
same,growth inhibition,[9]; at 1.2 µM,4%
same,growth inhibition,[9]; at 3.7 µM,26%
same,growth inhibition,[9]; [16],24%
same,growth inhibition,[9]; at 11.0 µM,29%
same,growth inhibition,[9]; at 33.0 µM,40%
same,growth inhibition,[9]; [17],78% (active)
same,growth inhibition,[9]; at 50.0 µM,77.5% (active)
same,growth inhibition,[9]; at 100.0 µM,76% (active)
same,growth inhibition,[10]; at 1.2 µM,0%
same,growth inhibition,[10]; at 3.7 µM,30%
same,growth inhibition,[10]; [16],11%
same,growth inhibition,[10]; at 11.0 µM,32%
same,growth inhibition,[10]; at 33.0 µM,41%
same,growth inhibition,[10]; [17],85% (active)
same,growth inhibition,[10]; at 50.0 µM,77.4% (active)
same,growth inhibition,[10]; at 100.0 µM,81% (active)
same,growth inhibition,[11]; at 1.2 µM,1%
same,growth inhibition,[11]; at 3.7 µM,8%
same,growth inhibition,[11]; at 11.0 µM,15%
same,growth inhibition,[11]; at 33.0 µM,28%
same,growth inhibition,[11]; at 100.0 µM,67%
same,growth inhibition,[12]; [16],11%
same,growth inhibition,[12]; [17],78% (active)
same,growth inhibition,[12]; at 50.0 µM,76% (active)
same,growth inhibition,[4]; at 1.2 µM,19%
same,growth inhibition,[4]; at 3.7 µM,39%
same,growth inhibition,[4]; at 11.0 µM,48%
same,growth inhibition,[4]; at 33.0 µM,53%
same,growth inhibition,[4]; at 100.0 µM,88% (active)
same,growth inhibition,[13]; [16],-5%
same,growth inhibition,[13]; [17],30%
same,growth inhibition,[13]; at 50.0 µM,65.8%
same,growth inhibition,[14]; at 1.2 µM,12%
same,growth inhibition,[14]; at 3.7 µM,12%
same,growth inhibition,[14]; [16],20%
same,growth inhibition,[14]; at 11.0 µM,20%
same,growth inhibition,[14]; at 33.0 µM,49%
same,growth inhibition,[14]; [17],86% (active)
same,growth inhibition,[14]; at 50.0 µM,73.8% (active)
same,growth inhibition,[14]; at 100.0 µM,84% (active)
same,growth inhibition,[5]; at 1.2 µM,-1%
same,growth inhibition,[5]; at 3.7 µM,7%
same,growth inhibition,[5]; at 11.0 µM,22%
same,growth inhibition,[5]; at 33.0 µM,58%
same,growth inhibition,[5]; at 100.0 µM,92% (active)
same,growth inhibition,[6]; at 1.2 µM,11%
same,growth inhibition,[6]; at 3.7 µM,28%
same,growth inhibition,[6]; at 11.0 µM,45%
same,growth inhibition,[6]; at 33.0 µM,68%
same,growth inhibition,[6]; at 100.0 µM,89% (active)
same,growth inhibition,[7]; at 1.2 µM,28%
same,growth inhibition,[7]; at 3.7 µM,20%
same,growth inhibition,[7]; at 11.0 µM,37%
same,growth inhibition,[7]; at 33.0 µM,61%
same,growth inhibition,[7]; at 100.0 µM,90% (active)
same,growth inhibition,[15]; [16],19%
same,growth inhibition,[15]; [17],94% (active)
same,growth inhibition,[15]; at 50.0 µM,48%
same,growth inhibition,[8]; at 1.2 µM,14%
same,growth inhibition,[8]; at 3.7 µM,17%
same,growth inhibition,[8]; at 11.0 µM,34%
same,growth inhibition,[8]; at 33.0 µM,61%
same,growth inhibition,[8]; at 100.0 µM,87% (active)
